Compound activity: PubChem BioAssay, National Center for Advancing Translational Sciences (NCATS)
HP1b chromo inh = blocks HP1-beta chromodomain binding to methylated histone tails | 390,000 compounds, 0.56% hits | AlphaScreen HP1-beta / biotin-H3K9me3 peptide binding | P83916 | AID 540317 | Potency, µM (highest dose often 114 µM), inactives show at the top dose activity change, negative = inhibition, most hits filed as inhibitors; also: potency is read from the fitted curve at half-maximal effect; nearly all actives have a fitted effect of over 70% in size
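Compound inhibition of the preformed complex between 50 nM HP1-beta and 50 nM biotinylated H3K9me3 peptide was read by AlphaScreen. Buffer was PBS pH 7.4 with 0.01% Tween-20. Incubations ran 30 min at room temperature, with 10 ug/mL donor/acceptor beads.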
CtBP-E1A inh = CtBP/E1A binding inhibition. AlphaScreen GST-E1A/His-CtBP binding, 1536-well; hits give low values. activity change, % (test concentration not listed). 340,000 compounds, 0.49% hits; in the data active = activity change below about -65%; inconclusive = mostly about -30% to -63%; also: % is scaled to controls: 0 for no effect and ±100 for the full control effect
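Protein mix (5X: 125 nM each GST-E1A, His-CtBP) was incubated with pinned compound 2 h at 37 deg C in dark, in 50 mM Tris pH 8.0 buffer with 300 mM NaCl. Glutathione donor and nickel acceptor beads followed; AlphaScreen signal read after 1 h.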
BAZ2B block = BAZ2B (human) inhibition. Q9UIF8. AlphaScreen BAZ2B-H3K14Ac peptide displacement. Potency, µM (doses to about 114 µM), for the others: top-dose activity change, negative = inhibition, actives largely listed as inhibitors. 360,000 compounds, 4.4% hits. AID 504333; also: potency is read from the fitted curve at half-maximal effect; % is scaled to controls: 0 for no effect and ±100 for the full control effect; nearly all actives have a fitted effect of over 60% in size
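In this displacement format the biotinylated H3(5-23) peptide acetylated at Lys14 serves as ligand at 50 nM, with BAZ2B at 50 nM in PBS pH 7.4 containing 0.01% Tween-20. Donor and acceptor beads are 10 ug/mL final.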
TDP1 inh = TDP1 (human) enzyme inhibition; Q9NUW8; recombinant TDP1, AlphaScreen DNA substrate cleavage; Potency, µM (titrated, usually from 130 µM), without a hit: top-dose activity change, negative = inhibition, actives largely listed as inhibitors; 350,000 compounds, 0.28% hits; AID 485290; also: potency is read from the fitted curve at half-maximal effect; % is scaled to controls: 0 for no effect and ±100 for the full control effect; nearly all actives have a fitted effect of over 40% in size
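Compounds were preincubated with Tdp1 (1 nM final) for 15 min at room temperature before substrate (15 nM final) started a 5 min reaction; beads (10 ug/ml final) were then added for 10 min before AlphaScreen detection.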
Six1-Eya2 blk = blocks human Six1 binding to Eya2. AlphaScreen GST-Six1/His-Eya2 binding, biochemical; hits give low values. 360,000 compounds, 0.56% hits. AID 651725. activity change, % (test concentration not listed); in the data active = activity change below about -65%; inconclusive = mostly about -30% to -63%; also: % is scaled to controls: 0 for no effect and ±100 for the full control effect
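GST-Six1 + His-Eya2 (5X stock: 250/500 nM); Tris pH 8.0, 300 mM NaCl, 0.05% BSA, 0.02% Tween 20; GSH donor/Ni acceptor beads; 1 h 37 °C dark; AlphaScreen readout.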
JMJD2A Tudor inh = blocks the human JMJD2A Tudor domain | O75164 | AlphaScreen JMJD2A-Tudor / H3K4me3 peptide binding | Potency, µM (series often up to 114 µM), for inactives: top-dose activity change, negative = inhibition, actives largely listed as inhibitors | 390,000 compounds, 4.4% hits; also: potency is read from the fitted curve at half-maximal effect; % is scaled to controls: 0 for no effect and ±100 for the full control effect; nearly all actives have a fitted effect of over 50% in size
Target sequence (O75164 whole entry, looked up, the tested form may be a part): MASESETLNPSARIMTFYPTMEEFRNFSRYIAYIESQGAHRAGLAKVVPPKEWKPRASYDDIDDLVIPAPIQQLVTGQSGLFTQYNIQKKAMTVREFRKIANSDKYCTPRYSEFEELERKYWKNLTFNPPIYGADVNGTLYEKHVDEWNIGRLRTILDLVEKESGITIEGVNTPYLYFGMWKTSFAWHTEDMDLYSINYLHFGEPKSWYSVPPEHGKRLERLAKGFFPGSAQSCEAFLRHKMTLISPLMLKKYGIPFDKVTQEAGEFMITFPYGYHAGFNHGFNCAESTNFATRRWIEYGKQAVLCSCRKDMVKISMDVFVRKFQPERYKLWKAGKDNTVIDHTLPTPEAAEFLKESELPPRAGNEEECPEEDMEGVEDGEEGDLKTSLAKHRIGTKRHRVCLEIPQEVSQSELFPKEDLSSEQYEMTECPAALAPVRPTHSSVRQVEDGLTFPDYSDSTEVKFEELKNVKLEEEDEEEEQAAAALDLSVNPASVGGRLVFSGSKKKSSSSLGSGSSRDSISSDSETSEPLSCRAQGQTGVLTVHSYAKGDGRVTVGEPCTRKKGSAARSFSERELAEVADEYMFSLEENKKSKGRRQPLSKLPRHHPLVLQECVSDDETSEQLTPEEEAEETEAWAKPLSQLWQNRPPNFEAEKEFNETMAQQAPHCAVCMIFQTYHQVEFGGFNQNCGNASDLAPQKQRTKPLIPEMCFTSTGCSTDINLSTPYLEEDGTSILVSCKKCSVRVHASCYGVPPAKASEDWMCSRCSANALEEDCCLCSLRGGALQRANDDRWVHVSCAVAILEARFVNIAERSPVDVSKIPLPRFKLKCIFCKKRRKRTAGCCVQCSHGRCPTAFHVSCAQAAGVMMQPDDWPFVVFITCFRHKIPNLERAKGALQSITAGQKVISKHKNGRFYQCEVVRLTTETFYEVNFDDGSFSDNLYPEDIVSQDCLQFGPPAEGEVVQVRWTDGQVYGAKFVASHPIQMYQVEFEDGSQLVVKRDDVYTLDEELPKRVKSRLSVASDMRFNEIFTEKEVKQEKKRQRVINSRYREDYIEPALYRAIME
Starred values were filed as active, the others as inactive; ? = inconclusive; . = not tested or not shown; ! = a repeat was not active; [ ] = dose if it differs, or a comment. A selection: hits, their analogues and other compounds. The true share with any hit is near 5.3%. Unless noted, calls follow the shape of the dose curve; as a rule, active = well fitted inhibition curve with a large enough effect; inconclusive = small, poorly fitted or top-dose-only effect; inactive = no such curve, though single readings can be large or run the other way.

SMILES | HP1b chromo inh | CtBP-E1A inh | BAZ2B block | TDP1 inh | Six1-Eya2 blk | JMJD2A Tudor inh
COc1ccc(CN2CCN(C(=O)c3ccccc3F)CC2)c(OC)c1OC | ? | 7 | . | . | -7 | 1.8µM*
CCC1Sc2ccc(S(=O)(=O)CCC(=O)Nc3cccc(Br)c3)cc2NC1=O (stereo not drawn) | ? | -3 | ? | -11% | -4 | 25µM*
O=C(Cn1c2[n+](c3ccc(C(F)(F)F)cc31)CCCCC2)Nc1ccc(Br)cc1 | 38% | 7 | ? | 7% | 3 | -4%
FC(F)(F)c1cnc(C(c2ccccc2)c2ncn[nH]2)c(Cl)c1 (stereo not drawn) | 23% | 0 | -13% | 0% | 1 | -10%
O=C(CN1C(=O)S/C(=C\c2ccc(O)c([N+](=O)[O-])c2)C1=O)Nc1ccc(N2CCOCC2)cc1 | ? | 6 | 45µM* | 45µM* | 0 | 56µM*
O=[N+]([O-])c1ccccc1CN1CCN(c2ncccn2)CC1 | ? | 18 | 50µM* | . | 7 | 18µM*
O=C(O)COc1cccc(/C=C2/SC(=S)N(Cc3ccccc3)C2=O)c1 | -36% | -13 | ? | . | -23 | 50µM*
CC1CC(C)CN(c2oc(Cc3ccccc3)nc2C#N)C1 (stereo not drawn) | ? | ? | 14µM* | 9% | ? | ?
COc1ccc(NC(=O)c2ccc3c(SCC(=O)O)c4c(nc3c2)CCCC4)cc1OC | 49% | . | -2% | 3% | . | -11%
Cc1cc(C(=O)COC(=O)c2cc(Cl)c(O)c(Cl)c2)c(C)n1C | ? | -26 | 50µM* | . | ? | 50µM*
Cc1cccc(N(CC(=O)N(C)Cc2ccccc2)S(=O)(=O)c2ccccc2)c1C | 46% | . | 1% | . | . | -2%
Cc1ccc2oc(C(=O)Nc3sc4c(c3C(=O)NCc3cccnc3)CCCC4)cc(=O)c2c1 | 58% | . | -15% | 4% | . | -10%
CC(=O)NNC(=S)NC(=O)c1ccccc1 | 13% | -9 | 1% | 4% | -2 | 20µM*
COC(=O)CCC(=O)OC1(C)C(=O)C2=CN(C3CCCC3)C(c3ccc(OC)cc3)=CC2=C(Br)C1=O (stereo not drawn) | ? | -2 | 45µM* | 2%[12.3 µM] | -13 | 56µM*
CCc1ccc(-n2nc(CO)c(C(=O)NC(C)c3ccc(Cl)cc3)n2)cc1 (stereo not drawn) | 62% | . | 4% | 5% | . | -1%
COc1ccc(NC(=O)COc2ccc(S(=O)(=O)NC3CCCCC3)cc2)c(OC)c1 | 39% | . | 2%[57.1 µM] | -1% | . | 0%
CSC1=C(C#N)C(c2ccc(Cl)cc2)C2=C(CC(C)(C)CC2=O)N1 (stereo not drawn) | 65% | 0 | 11% | 4% | 0 | 1%
NCCC[C@@H](CC(=O)N[C@@H]1CCNC[C@H]1C(=O)N[C@H](CC(=O)N[C@@H](CCC(=O)O)CC(=O)O)Cc1ccccc1)NC(=O)C[C@H](Cc1ccccc1)NC(=O)[C@@H]1CNCC[C@H]1N | . | . | . | 2% | . | .
C=CCn1c(C)cc(-c2csc(NC(=O)C3=COCCO3)n2)c1C | -9% | -5 | -34% | 1% | -1 | -23%
O=C(O)c1ccccc1C(=O)Nc1ccc(S(=O)(=O)Nc2nccs2)cc1 | 17% | 6 | 50µM* | 10% | 5 | -17%
Oc1ccc(-c2nc(-c3ccc(O)c(O)c3)cs2)cc1 | ? | ? | ? | 6% | -21 | 50µM*
O=[N+]([O-])c1ccc(O)c(/C=N/NC(=S)Nc2ccc(Cl)cc2Cl)c1 | -13% | -22 | 32µM* | 12% | -17 | 79µM*
COc1ccc(N=C2NC(=O)/C(=C/C=C/c3ccccc3)S2)cc1 | 13% | 4 | -14% | 6% | 0 | -10%
CCCCC1(Br)C(=O)N(c2ccccc2)N(c2ccccc2)C1=O | ? | -15 | ? | 3% | 6 | 18µM*
CCN(C(=O)c1cccn(Cc2ccccc2C)c1=O)c1ccccc1 | 33%[57 µM] | . | 3% | 2% | . | 0%
SMILES | HP1b chromo inh | CtBP-E1A inh | BAZ2B block | TDP1 inh | Six1-Eya2 blk | JMJD2A Tudor inh
Cc1cc(C(=O)COC(=O)c2ccc(Br)o2)c(C)n1Cc1ccco1 | . | . | ? | -2% | . | .
N#CC1=C(S)N(c2ccccc2)C(c2ccc(-c3cc(Cl)ccc3Cl)o2)NC1=O (stereo not drawn) | 4% | -4 | 50µM* | -5% | -2 | -32%
CC(=O)c1ccc(C2CC34CNS(=O)(=O)C3CC2O4)cc1 (stereo not drawn) | -23% | . | . | -14% | . | 79µM*
CCCCC(C)/C=C(C)/C=C(\C)C(=O)NC1=CC(O)(/C=C/C=C/C=C/C(=O)NC2=C(O)CCC2=O)C2OC2C1=O (stereo not drawn) | . | . | . | -10% | . | .
CC(C)C[C@H](NC(=O)N1CC(=O)Nc2ccccc21)C(=O)N[C@@H](C(=O)O)c1ccccc1 | 59% | 3 | -8% | 4% | 7 | -14%
CC(C)Sc1nc2c(c(=O)[nH]c(=O)n2C)n1Cc1ccc(Cl)cc1 | ? | 0 | 6% | 4% | -6 | 32µM*
CC(=NNC(=S)N1CCCCCC1)c1cccc2cccnc12 | 50µM* | -90* | . | . | ? | 20µM*
CC(C)(C)NS(=O)(=O)c1ccc2[nH]c3c(c2c1)CCCCC3 | ? | -13 | 45µM* | . | -15 | ?
O=C1NC2c3c(Cl)sc(Cl)c3C(=O)C2O1 (stereo not drawn) | -24% | -2 | . | . | -4 | 56µM*
COc1ccc2c(CNCc3cccs3)c(C(=O)O)n(Cc3ccccc3C)c2c1 | 30% | . | -15% | 5% | . | -22%
Cc1cccc(N2CCN(C(=O)C3CCN(c4ncnc5c4nc4n5CCCCC4)CC3)CC2)c1C | 13% | . | ? | 4% | -16 | ?
O=C(Cn1c(=O)oc2ccccc21)Nc1n[nH]c(=S)s1 | ? | -2 | -25% | -4% | -2 | 3.5µM*
CCC(=O)c1ccccc1OCCCCn1cncn1 | ? | . | 28µM* | . | 2 | 5.6µM*
CNc1cncc(-c2cccc(C(C)=O)c2)n1 | . | -26 | . | . | -3 | .
COc1ccc(C2=CC(c3ccccc3Cl)n3nc(-c4ccc(C)cc4)nc3N2)cc1 (stereo not drawn) | -11% | . | 11µM* | 5% | . | ?
CCOC(=O)N1CCN(C(=O)c2ccc3c(SCC(=O)O)c4c(nc3c2)CCCC4)CC1 | 36% | -19 | -3% | -3% | 2 | -17%
CC(NCC(=O)NC(=O)NCCC1=CCCCC1)c1ccc(S(N)(=O)=O)cc1 (stereo not drawn) | ? | -2 | . | . | -1 | 22µM*
COc1cc(NS(=O)(=O)c2ccc(N/C=C(\C#N)c3nc4ccccc4o3)cc2)nc(OC)n1 | -1% | -24 | ? | 7% | -21 | ?
CCc1nnc2c(NCc3ccccc3OC)nc3ccccc3n12 | 28% | . | -18% | 8% | . | -17%
Cc1cccc(-n2c(=S)[nH]c3sc4c(c3c2=O)CCc2ccccc2-4)c1 | 7.1µM* | 3 | ? | 2% | 5 | ?
CC(=O)NC1=C(Nc2ccc(N(C)C)cc2)C(=O)c2ccccc2C1=O | ? | -17 | 40µM* | 9% | -23 | ?
